Assay [1] in a line: qHTS assay to identify small molecule antagonists of the estrogen related receptor (ERR) signaling pathway from Tox21 library - cell viability counter screen (AID 1224834). Also: nearly all actives have a fitted effect of over 30% in size. The essentials:
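CellTiter-Fluor fluorescence, read after 30 min at 37 C, measures viability of ERR cells. Cells plated at 2,000/well and incubated 6 h before pin-tool compound addition, then exposed 17.5 hours at 37 C.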
For orientation: Quantitative high-throughput screening tests each substance at several concentrations.

Assay [2] deals with Luciferin 4-monooxygenase (Photinus pyralis) (UniProt P08659). The assay is described as follows: qHTS assay to identify small molecule inhibitors of firefly luciferase (AID 1224835). Also: nearly all actives have a fitted effect of over 25% in size. Also: potency is read from the fitted curve at half-maximal effect. The procedure, abridged:
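Biochemical qHTS: compounds run as interplate titrations against purified firefly enzyme, with D-luciferin and ATP each at its KM concentration. Light output recorded by CCD imaging.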

Assay [3] is described as follows: qHTS assay to identify small molecule agonists of the constitutive androstane receptor (CAR) signaling pathway - cell viability counter screen (AID 1224836). Also: nearly all actives have a fitted effect of over 45% in size. The essentials: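 Multiplexed viability check: HepG2-CYP2B6-hCAR cells, 15-point compound dosing, 0.75 uM PK11195 final, 23 h at 37 C, CellTiter-Fluor fluorescence.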
A short description of assay [4]: qHTS assay to identify small molecule antagonists of the constitutive androstane receptor (CAR) signaling pathway - cell viability counter screen (AID 1224837). Also: nearly all actives have a fitted effect of over 45% in size. The procedure, abridged: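 Cytotoxicity counter-screen: CellTiter-Fluor fluorescence after 23 h compound exposure (15-point qHTS) in double-stable HepG2-CYP2B6-hCAR cells, with 50 nM CITCO added.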
In assay [5] the target is Nuclear receptor subfamily 1 group I member 3 (Homo sapiens) (UniProt Q14994). The assay can be described thus: qHTS assay to identify small molecule antagonists of the constitutive androstane receptor (CAR) signaling pathway (AID 1224838).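 Also: HepG2 cells stably expressing hCAR with CYP2B6 luciferase reporter stimulated by CITCO; nearly all actives have a fitted effect of over 40% in size.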 The procedure, abridged: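 Antagonism measured as luciferase signal (ONE-Glo, 30 min, room temperature) in CAR-stimulated cells: HepG2-CYP2B6-hCAR double-stable line exposed 24 hr at 37 C to compound in a 15-point series plus 50 nM CITCO.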

Assay [6] shares this target. The assay can be described thus: qHTS assay to identify small molecule agonists of the constitutive androstane receptor (CAR) signaling pathway (AID 1224839).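 Also: HepG2 cells stably carrying human CAR and a CYP2B6 luciferase reporter; nearly all actives have a fitted effect of over 15% in size.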 The essentials: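 Using human hepatoma HepG2 cells engineered with hCAR and a CYP2B6-2.2kb reporter, 15-concentration compound series were incubated 24 h alongside PK11195 at 0.75 uM final, with luminescence quantified afterwards.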

Assay [7] can be described thus: qHTS assay to identify small molecule antagonists of the estrogen related receptor signaling pathway with the pleiotropic PPARgamma coactivator (PGC) from Tox21 10K library - cell viability counter screen (AID 1224840; active = well fitted cell-killing curve with a large enough effect in the repeat runs, not every such curve was filed as active; also: nearly all actives have a fitted effect of over 40% in size). The procedure, abridged:
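Counter-screen for cytotoxicity: after 17.5 h compound exposure at 37 C, CellTiter-Fluor reagent added to PGC/ERR cells for 30 min and fluorescence read. Cells were seeded at 2,000 per well 6 h before dosing.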

Assay [8] addresses Thyrotropin receptor (Homo sapiens) (UniProt P16473). The assay can be described thus: qHTS assay to identify small molecule agonists of the thyroid stimulating hormone receptor (TSHR) signaling pathway (AID 1224843; calls by dose curve; also: nearly all actives have a fitted effect of over 45% in size). The essentials: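 HEK293/TSHR, 800 cells/well; cpd 30 min RT; add cAMP-d2 + anti-cAMP-cryptate, 1 h RT; fluorescence read on plate reader. 15-pt titration, n=3.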

Assay [9] in a line: qHTS assay to identify small molecule agonists of the hypoxia (HIF-1) signaling pathway - cell viability counter screen (AID 1224844; calls by dose curve; also: nearly all actives have a fitted effect of over 50% in size). The procedure, abridged:
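Cytotoxicity measured by CellTiter-Glo ATP luminescence in the wells also read for beta-lactamase signal. Cells were HRE-bla ME-180 (2,000/well, 0.5% dialyzed FBS), exposed to compounds for 17 h at 37C.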

A short description of assay [10]: qHTS assay to identify small molecule agonists of H2AX (AID 1224845; active = well fitted activation curve with a large enough effect in the signal ratio in the repeat runs, not every such curve was filed as active; the % refers to the signal ratio). The procedure, abridged: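 Wild-type CHO-K1 cells, plated overnight, exposed 3hr at 37C to 15 concentrations (0.76% DMSO final). Lysed, then HTRF anti-pH2AX (S139) cryptate and anti-H2AX-d2 antibodies, 24 hr room temperature; 665/620 nm emission read.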
Assay [11] can be described thus: qHTS assay to identify small molecule agonists of the hypoxia (HIF-1) signaling pathway (AID 1224846; active = well fitted activation curve with a large enough effect in the signal ratio in the repeat runs, not every such curve was filed as active; the % refers to the signal ratio). The essentials:
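Compounds added to ME-180 cells carrying hypoxia-response-element beta-lactamase reporter (0.5% dialyzed FBS, 5 h preplating), 17 h at 37C; agonist activity detected by CCF4-AM B/G FRET read-out.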

The nature of assay [12]: qHTS assay to identify small molecule agonists of the estrogen related receptor (ERR) signaling pathway from Tox21 library (AID 1224849; calls by dose curve; also: nearly all actives have a fitted effect of over 15% in size). Conditions: ERR reporter cell line, ONE-Glo luciferase, 18 h; at 92.4 µM (top of the series) unless noted. The essentials: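 Luminescent agonist read-out (One-Glo, 30-minute room-temperature incubation) following 18-hour compound treatment at 37 C of the ERR cell line, which had been plated 6 hours before dosing.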

A short description of assay [13]: qHTS RealTime-Glo MT Cell Viability Assay in HepG2 cells - 24 hour (AID 1224867). Also: nearly all actives have a fitted effect of over 50% in size. The essentials:
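Luminescence read-out: viable HepG2 cells reduce a prosubstrate to a NanoLuc substrate, giving a signal proportional to live cell number. Reads taken at 0, 8, 16, 24, 32 and 40 h of compound exposure at 37 C.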

Assay [14] is described as follows: qHTS RealTime-Glo MT Cell Viability Assay in HEK293 cells - 32 hour (AID 1224868). Also: nearly all actives have a fitted effect of over 50% in size. Also: potency is read from the fitted curve at half-maximal effect. As to activity change, negative = cytotoxic: top concentration of the series differs between compounds. The procedure, abridged:
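Nonlytic real-time viability readout: viable cells convert prosubstrate to NanoLuc substrate, giving luminescence proportional to live cell number. HEK293, 600 cells/well, compound added after 5 h, continuous culture at 37 C.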

Assay [15] can be described thus: A CellTox Green Cytotoxicity Assay to monitor cytotoxicity in HEK293 cells - 0 hour (AID 1224869). Also: nearly all actives have a fitted effect of over 50% in size. The essentials: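 Fluorescence from a DNA-binding dye excluded by viable cells was measured repeatedly in the same HEK293 wells (600 cells/well) during continuous compound exposure at 37 C. Each assay gives one read point: 0, 8, 16, 24, 32 or 40 h.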
Assay [16] is described as follows: qHTS assay to identify small molecule agonists of H2AX - cell viability counter screen (AID 1224847; calls by dose curve; also: nearly all actives have a fitted effect of over 30% in size; also: potency is read from the fitted curve at half-maximal effect; as to activity change, negative = cytotoxicity: top concentration of the series differs between compounds). The procedure, abridged:
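After overnight plating of 1000 CHO-K1 cells per well, a 15-concentration compound series was applied for 3 hr at 37C. Luminescence from CellTiter-Glo, read following 30 min at room temperature, reflected cell viability.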

A short description of assay [17]: qHTS assay to identify small molecule antagonists of the estrogen related receptor signaling pathway with the pleiotropic PPARgamma coactivator (PGC) from Tox21 10K library (AID 1224841; call rule not given here). The procedure, abridged: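 Luminescence (One-Glo, 30 min at room temperature) after 18 h compound treatment at 37 C of PGC/ERR reporter cells plated at 2,000 cells/well and settled 6 h beforehand.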

Unmarked numbers belong to inactive results. Records with an inconclusive call do not appear. Active and inactive are the calls of the source. Unless noted, calls follow the shape of the dose curve; as a rule, active = well fitted curve in the direction sought with a large enough effect in the repeat runs; inconclusive = weak or mixed curves; inactive = no such curve, though single readings can be large; an effect the other way counts as inactive or inconclusive.
% is scaled to controls: 0 for no effect and ±100 for the full control effect.

Chain of Luciferin 4-monooxygenase (Photinus pyralis) (P08659 whole entry, looked up): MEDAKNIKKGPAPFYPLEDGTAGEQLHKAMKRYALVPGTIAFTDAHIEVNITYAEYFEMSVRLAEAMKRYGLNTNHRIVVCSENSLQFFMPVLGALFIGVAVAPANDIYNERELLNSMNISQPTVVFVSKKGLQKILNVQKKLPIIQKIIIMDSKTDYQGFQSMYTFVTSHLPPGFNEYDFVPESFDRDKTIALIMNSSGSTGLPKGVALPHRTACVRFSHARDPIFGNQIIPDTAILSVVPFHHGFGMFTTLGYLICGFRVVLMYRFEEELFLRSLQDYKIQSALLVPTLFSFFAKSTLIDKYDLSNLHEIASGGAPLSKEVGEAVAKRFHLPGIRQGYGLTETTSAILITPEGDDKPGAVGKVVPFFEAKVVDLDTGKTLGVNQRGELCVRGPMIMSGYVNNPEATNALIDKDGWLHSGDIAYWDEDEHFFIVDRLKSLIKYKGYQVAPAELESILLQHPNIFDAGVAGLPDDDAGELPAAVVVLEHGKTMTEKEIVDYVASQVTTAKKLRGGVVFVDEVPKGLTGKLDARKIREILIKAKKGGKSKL
Chain of Thyrotropin receptor (Homo sapiens) (P16473 whole entry, looked up): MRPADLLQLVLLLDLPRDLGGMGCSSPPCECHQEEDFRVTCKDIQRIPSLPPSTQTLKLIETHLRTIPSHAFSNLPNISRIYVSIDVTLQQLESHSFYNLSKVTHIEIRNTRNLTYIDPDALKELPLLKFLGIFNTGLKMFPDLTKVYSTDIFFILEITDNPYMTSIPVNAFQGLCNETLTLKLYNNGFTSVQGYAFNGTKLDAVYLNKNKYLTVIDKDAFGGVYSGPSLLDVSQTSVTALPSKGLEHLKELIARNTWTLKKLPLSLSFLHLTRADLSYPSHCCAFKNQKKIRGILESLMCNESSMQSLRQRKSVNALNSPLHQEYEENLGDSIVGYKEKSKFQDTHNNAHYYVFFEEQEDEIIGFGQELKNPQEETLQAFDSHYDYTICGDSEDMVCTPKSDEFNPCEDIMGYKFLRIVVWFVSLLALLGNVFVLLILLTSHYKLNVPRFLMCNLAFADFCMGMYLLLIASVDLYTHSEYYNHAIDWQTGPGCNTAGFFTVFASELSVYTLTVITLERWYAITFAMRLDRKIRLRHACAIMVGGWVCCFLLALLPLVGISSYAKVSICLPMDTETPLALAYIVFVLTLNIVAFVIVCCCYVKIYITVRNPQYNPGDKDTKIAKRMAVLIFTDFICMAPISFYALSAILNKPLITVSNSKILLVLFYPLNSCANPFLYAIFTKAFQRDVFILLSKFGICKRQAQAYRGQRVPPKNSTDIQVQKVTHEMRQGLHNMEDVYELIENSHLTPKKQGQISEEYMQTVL
Chain of Nuclear receptor subfamily 1 group I member 3 (Homo sapiens) (Q14994 whole entry, looked up): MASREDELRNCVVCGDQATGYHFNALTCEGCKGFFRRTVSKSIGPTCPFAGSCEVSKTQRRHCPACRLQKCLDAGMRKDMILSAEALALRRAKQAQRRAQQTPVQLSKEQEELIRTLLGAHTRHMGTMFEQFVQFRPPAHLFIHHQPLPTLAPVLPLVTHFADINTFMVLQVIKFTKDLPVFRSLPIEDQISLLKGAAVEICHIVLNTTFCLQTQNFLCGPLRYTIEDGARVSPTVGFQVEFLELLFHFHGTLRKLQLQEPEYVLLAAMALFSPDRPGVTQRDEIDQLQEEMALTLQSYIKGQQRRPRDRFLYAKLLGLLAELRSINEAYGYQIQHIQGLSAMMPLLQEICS

As for `CO/N=C1\CN(c2nc3c(cc2F)c(=O)c(C(=O)O)cn3C2CC2)CC1CN` (stereo unspecified), the Potency result in assay [1], in assay [2], in assay [3], in assay [4], in assay [5] and in assay [6] was “inactive” throughout. Besides, the Potency entry in assay [7], in assay [8], in assay [9], in [10], in assay [13] and in assay [14] was “inactive” each time. The Potency entry in assay [15] is “inactive”. Further, the outcome in assay [11] was inactive. The activity change, positive = activation in assay [12] was -26.9% [at 42.5 µM].

Turning to `CCCC(=O)O[C@]1(C(=O)COC(=O)CC)CC[C@H]2[C@@H]3CCC4=CC(=O)CC[C@]4(C)[C@H]3[C@@H](O)C[C@@]21C`, the viability change, negative = cytotoxic is 2.61% [at 19 µM] in assay [1], 10.6% [at 19 µM] in [3] and -4.48% [at 19 µM] in assay [7]. For the same molecule, the activity change, negative = inhibition in [2] is 4.64% [at 23.6 µM]. Further, the activity change, negative = cytotoxicity in [4] was 6.46% [at 19 µM]; in [9], -1.64% [at 15.8 µM]; in [16], 1.02% [at 31.6 µM]; in assay [13], 1.66% [at 15.8 µM]. In assay [5], the activity, negative = inhibition was 2.05% [at 19 µM]. The values for the activation in assay [6], in assay [8] and in assay [11] were -0.514% [at 19 µM], -3.04% [at 19 µM] and -2.77% [at 15.8 µM], respectively. For the same molecule, the activation (H2AX phosphorylation) in assay [10] was -1.56% [at 31.6 µM]. Besides, the activity change, negative = cytotoxic in assay [14] is -2.43% [at 15.8 µM]. Besides, the cytotoxicity in assay [15] is -7.53% [at 15.8 µM].

On to `CN1CCN(c2c(F)cc3c(=O)c(C(=O)O)cn4c3c2OCN4C)CC1`, for which the viability change, negative = cytotoxic in assay [1] was 6.99% [at 19 µM]; in [3], 0.256% [at 19 µM]; in assay [7], 9.28% [at 19 µM]. Besides, the activity change, negative = inhibition in [2] was 2.58% [at 23.6 µM]. Also, the activity change, negative = cytotoxicity in assay [4] is -2.88% [at 19 µM]; in [9] it was 3.62% [at 15.8 µM]; in assay [16] it was 0.372% [at 31.6 µM]; in assay [13], 3.52% [at 15.8 µM]. Besides, the activity, negative = inhibition in assay [5] is 0.0919% [at 19 µM]. The activation in assay [6] is -1.52% [at 19 µM]; in [8], -2.64% [at 19 µM]. The activation (H2AX phosphorylation) in [10] was -2.48% [at 31.6 µM]. Moreover, in assay [14], the activity change, negative = cytotoxic was 1.18% [at 15.8 µM]. Also, the cytotoxicity in assay [15] is -13.4% [at 15.8 µM].

Consider `O=C(O)c1ccc(CO)o1`, for which the Potency result in [1], in [2], in assay [3], in [4], in assay [5] and in assay [6] was “inactive” in each case. The Potency entry in assay [7], in assay [8], in assay [9], in assay [10], in assay [13] and in [14] was “inactive” each time. Besides, the Potency entry in assay [15] was “inactive”. The molecule was classed as inactive in assay [11].

With `O=C(CS)OCCOC(=O)CS`, the Potency result in assay [1], in [2], in [3], in assay [4], in assay [5] and in [6] was “inactive” throughout. Also, the Potency entry in [7], in [17], in assay [8], in assay [10], in assay [13] and in assay [14] was “inactive” throughout. Besides, in [15], the Potency entry was “inactive”. Besides, in assay [11], the call was inactive.

For `CCCOC(=O)c1ccc(C(=O)OCCC)nc1`, the Potency entry in assay [1], in [3], in [4], in [5], in [6] and in [7] was “inactive” each time. Moreover, the Potency entry in assay [8], in [9], in assay [10], in assay [16], in [13] and in [14] was “inactive” in each case. Further, the Potency result in [15] was “inactive”. Besides, in [2], the Potency was 35.6 µM (active). Moreover, the call in assay [11] was inactive.

In the case of `CCCCCCCCCCCCCCC[C@H](O)[C@@H](N)CO`, the Potency entry in assay [1], in [2], in assay [3], in [4], in assay [5] and in assay [6] was “inactive” each time. Moreover, the Potency entry in assay [7], in assay [8], in [9] and in assay [10] was “inactive” in each case. Moreover, the Potency is 49.2 µM (active) in assay [16] and 23.9 µM (active) in assay [14].

For the molecule `CCn1nc(C)c2c1C(=O)NCC(c1ccc(O)cc1)=N2`, the Potency entry in assay [1], in assay [2], in assay [3], in assay [4], in assay [5] and in [6] was “inactive” each time. Further, the Potency result in [7], in assay [8], in assay [9], in [10], in assay [13] and in assay [14] was “inactive” throughout. Also, in assay [15], the Potency entry was “inactive”. Moreover, the molecule was classed as inactive in [11].

With `CC(C)C(=O)O`, the Potency result in assay [1], in assay [2], in [3], in [4], in assay [5] and in assay [6] was “inactive” each time. Moreover, the Potency entry in assay [7], in assay [9], in assay [10], in assay [13], in assay [14] and in assay [15] was “inactive” throughout. For the same molecule, the molecule was classed as inactive in assay [11].

The values above are taken from PubChem BioAssay (Tox21).
